# Test results published in the supplement of paper PMC10933113.
# Structures can show the parent of a compound that is named as a salt. ± gives the uncertainty stated by the source.
# Tested on: THP-1
# Assay: CD86 surface expression induction over DMSO control (% over DMSO); higher = stronger dendritic cell activation
# Details: exposure time: 24 h
# Description: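 hCLAT-like CD54 and CD86 surface expression on THP1 cells after 24 h exposure at a single concentration (highest non-cytotoxic concentration, or 100-200 µM if not cytotoxic). Flow cytometry (iQue) was run on 5,000 live cells.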
row,Structure (SMILES),CD86 surface expression induction
1,C=C(C)C(=O)Nc1ccc(Cl)c(Cl)c1 [Chloranocryl] (100 µM),-22.2 ± 23
2,CCN(CC)CCOc1ccc2c(c1)C(=O)c1cc(OCCN(CC)CC)ccc1-2 [Tilorone] (200 µM),58 ± 31
3,Oc1ccc2ccccc2c1N=Nc1ccccc1 [C.I. Solvent Yellow 14] (200 µM),3.18 ± 3.5
4,Clc1ccc2c(c1)Nc1ccccc1S2 [2-Chlorophenothiazine] (100 µM),-11 ± 14
5,c1ccc2cc3c(ccc4ccccc43)cc2c1 [Benz(a)anthracene] (200 µM),-20.1 ± 26
6,COc1cccc2c1C(=O)c1c(O)c3c(c(O)c1C2=O)C[C@@](O)(C(=O)CO)C[C@@H]3O[C@H]1C[C@H](N)[C@H](O[C@@H]2CCCCO2)[C@H](C)O1 [Pirarubicin*] (10 µM),324 ± 3.3
7,O=CC(=O)c1ccccc1 [Phenyl glyoxal] (100 µM),4.41 ± 2
8,CC1COc2ccccc2N1C(=O)C(Cl)Cl (stereo not given) [Benoxacor] (10 µM),17.1 ± 5.4
9,COc1ccc(C(=O)/C(Br)=C\C(=O)O)cc1 [Cytembena] (200 µM),32 ± 49
10,NC(=O)n1c(O)c(C(=O)c2cccs2)c2cc(Cl)ccc21 [Tenidap*] (200 µM),98.4 ± 52
11,"CC(C)c1ccc2cc(C(C)C)ccc2c1 [2,6-Diisopropylnaphthalene] (200 µM)",18.9 ± 22
12,CCC(=O)C=Cc1ccc(OC)cc1 [1-(4-Methoxyphenyl)-1-pentene-3-one] (200 µM),6.83 ± 10
13,CNc1ccc(O)cc1 [4-(Methylamino)phenol Sulfate] (10 µM),37.1 ± 4.6
14,O=C(Nc1ccccc1)c1cc(Cl)ccc1O [5-Chlorosalicylanilide] (10 µM),-11.7 ± 12
15,CC(C)c1ccc2oc3nc(N)c(C(=O)O)cc3c(=O)c2c1 [Amlexanox] (100 µM),8.56 ± 19
16,Nc1ccc2cc3ccccc3cc2c1 [2-Aminoanthracene] (200 µM),-10.7 ± 9.7
17,Oc1c(I)cc(Cl)c2cccnc12 [Clioquinol] (100 µM),64.9 ± 88
18,O=C1OC(OC(=O)c2cccnc2Nc2cccc(C(F)(F)F)c2)c2ccccc21 (stereo not given) [Talniflumate] (100 µM),-7.81 ± 1
19,CO[C@@H]1[C@H](OC(=O)/C=C/C=C/C=C/C=C/C(=O)O)CC[C@]2(CO2)[C@H]1[C@@]1(C)O[C@@H]1CC=C(C)C [Fumagillin] (100 µM),-0.42 ± 8.1
20,O=C1c2cccc(O)c2C(=O)c2c(O)cc(CO)cc21 [Aloe-emodin] (100 µM),4.61 ± 9.4

row,Structure (SMILES),CD86 surface expression induction
1,C[n+]1cc2c3c(ccc2c2ccc4cc5c(cc4c21)OCO5)OCO3 [Sanguinarine] (10 µM),73.1 ± 11
2,Clc1ccccc1-c1nc(-c2ccncc2)no1 [Pifexole] (100 µM),3.84 ± 13
3,CCCCCCCC/C=C\CCCCCCCC(=O)N(C)CC(=O)O [Oleyl sarcosine] (100 µM),-14.4 ± 36
4,N=C1C=CC(=C(c2ccc(N)cc2)c2ccc(N)cc2)C=C1 [C.I. Basic Red 9 monohydrochloride] (10 µM),-3.84 ± 5
5,CC(=O)Oc1ccc(C2(c3ccc(OC(C)=O)cc3)C(=O)Nc3ccccc32)cc1 [Oxyphenisatin acetate] (100 µM),6.01 ± 7.9
6,COc1cc(C(C)C)c2c(c1)S(=O)(=O)N(COc1cc(=O)n3cccc(OCCN4CCCCC4)c3n1)C2=O (100 µM),117 ± 98
7,CCCSS/C(CCO)=C(/C)N(C=O)Cc1cnc(C)nc1N [Prosultiamine] (10 µM),-13 ± 4.4
8,CCCCC1C(=O)N(c2ccccc2)N(c2ccc(O)cc2)C1=O (stereo not given) [Oxyphenbutazone] (10 µM),24.6 ± 15
9,"O=C(O)c1cc(O)c2ccccc2c1O [1,4-dihydroxy-2-naphthoic acid*] (10 µM)",290 ± 51
10,O=c1cc(-c2ccccc2)oc2cc(O)cc(O)c12 [Chrysin] (100 µM),38.2 ± 51
11,"CC(C)=CCC/C(C)=C\CO [(2Z)-3,7-Dimethylocta-2,6-dien-1-ol] (200 µM)",6.83 ± 19
12,CC(C)NC(=O)c1ccc(C=O)cc1 [N-isopropyl-4-formylbenzamide] (100 µM),-3.04 ± 5.2
13,COC(=O)Nc1nc2ccc(C(=O)C3CC3)cc2[nH]1 [Cyclobendazole] (100 µM),7.71 ± 16
14,"CC(O)C#CC(C)O (stereo not given) [Hex-3-yne-2,5-diol] (10 µM)",0.05 ± 2.9
15,"Nc1nnc(-c2ccc([N+](=O)[O-])o2)o1 [2-Amino-5-(5-nitro-2-furyl)-1,3,4-oxadiazole] (10 µM)",-2.6 ± 2.1
16,O=C1c2cccc(O)c2C(=O)c2c(O)cccc21 [Danthron] (100 µM),6.93 ± 0.81
17,[Cl][Bi]([Cl])([c]1ccccc1)([c]1ccccc1)[c]1ccccc1 [Triphenylbismuthine dichloride] (10 µM),53 ± 6.3
18,CCc1oc2ccccc2c1C(=O)c1cc(I)c(O)c(I)c1 [Benziodarone] (100 µM),7.99 ± 3.4
19,"Nc1cc(Cl)c(O)c(Cl)c1 [4-Amino-2,6-dichlorophenol] (100 µM)",-14.4 ± 29
20,COC(=O)Nc1nc2cc(Sc3ccccc3)ccc2[nH]1 [Fenbendazole] (100 µM),-18.1 ± 26
